From PubChem BioAssay (Tox21) come the findings set out here.

The structures appear in SMILES notation. “And” between values parts separate entries of the source, which are not always exact repeats. Equal values may be shown once. Records with an inconclusive call do not appear. Some structures have more than one record in an assay (separate samples or runs), and their calls can disagree. The source made the active and inactive calls. Unless noted, calls follow the shape of the dose curve; as a rule, active = well fitted curve in the direction sought with a large enough effect in the repeat runs; inconclusive = weak or mixed curves; inactive = no such curve, though single readings can be large; an effect the other way counts as inactive or inconclusive.

The nature of assay [1]: qHTS assay for small molecule agonists of the p53 signaling pathway (AID 651631; calls by dose curve; also: nearly all actives have a fitted effect of over 15% in size; also: potency is read from the fitted curve at half-maximal effect). The procedure, abridged:
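HCT-116 cells carrying a stable p53 response element–beta-lactamase reporter were plated, rested 5 h at 37 °C, then exposed to compound in DMSO for 16 h at 37 °C; reporter activity was read as FRET substrate fluorescence after 2 h at room temperature.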
A general note: qHTS replaces the single test concentration by a dilution series.

The nature of assay [2]: qHTS assay for small molecules that induce genotoxicity in human embryonic kidney cells expressing luciferase-tagged ATAD5 (AID 651632). Also: nearly all actives have a fitted effect of over 15% in size. Also: potency is read from the fitted curve at half-maximal effect. In outline: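 Genotoxicity read-out via ATAD5-luciferase: HEK293T cells, 16 hr compound incubation at 37C, Amplite detection.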
Assay [3] in a line: qHTS assay for small molecule agonists of the p53 signaling pathway - cell viability (AID 651633; calls by dose curve; also: nearly all actives have a fitted effect of over 30% in size; also: potency is read from the fitted curve at half-maximal effect). In outline:
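p53RE-bla cells were treated with compound for 16 hours at 37 C. Cytotoxicity was then measured as CellTiter-Glo luminescence after 30 min at room temperature.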

Assay [4] is described as follows: qHTS assay for small molecules that induce genotoxicity in human embryonic kidney cells expressing luciferase-tagged ATAD5 - cell viability (AID 651634; calls by dose curve; also: nearly all actives have a fitted effect of over 25% in size; also: potency is read from the fitted curve at half-maximal effect). The procedure, abridged: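 Live-cell protease activity (CellTiter-Fluor, fluorescence) indicates viability. HEK293T cells with luciferase-tagged ATAD5; 15.5 hr compound treatment at 37C.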
A short description of assay [5]: qHTS assay for small molecule disruptors of the mitochondrial membrane potential - cell viability (AID 720634; calls by dose curve; also: nearly all actives have a fitted effect of over 20% in size; also: potency is read from the fitted curve at half-maximal effect). The procedure, abridged:
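Human hepatoma HepG2 cells were treated for 1 hr with test chemicals, then given m-MPI dye and CellTiter-Glo. Cell viability reflects luminescence proportional to cellular ATP.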

The nature of assay [6]: qHTS assay for small molecule disruptors of the mitochondrial membrane potential (AID 720635). Also: potency is read from the fitted curve at half-maximal effect. The procedure, abridged:
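HepG2 cells exposed to compound 1 hr at 37C, then Mito-MPS dye 30 min. Ratio read of aggregate (540/590 nm) versus monomer (490/535 nm) fluorescence.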

Assay [7] can be described thus: qHTS assay to test for compound auto fluorescence at 590 nm (red) in HepG2 cells (AID 720674). The procedure, abridged: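 Fluorescence at 590 nm emission following 540 nm excitation was recorded from HepG2 wells one hour after compound transfer, with DMSO-only wells as vehicle and Rose Bengal sodium equivalency as the scale.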
A short description of assay [8]: qHTS assay to test for compound auto fluorescence at 535 nm (green) in HepG2 cells (AID 720675).
A short description of assay [9]: qHTS assay to test for compound auto fluorescence at 460 nm (blue) in HEK293 cells (AID 720678). The procedure, abridged:
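Intrinsic compound fluorescence is recorded in live HEK293 cultures after overnight incubation at 37C, 5% CO2, using excitation 405 nm and emission 460 nm. Values are referenced to triamterene.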

Assay [10] in a line: qHTS assay to test for compound auto fluorescence at 590 nm (red) in HEK293 cells (AID 720679). The procedure, abridged:
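Red autofluorescence, HEK293 cells: 2,000 cells/well; attach 4-5 hr 37C; add 23 nL cpd or DMSO; incubate o/n 37C 5% CO2; read Ex540/Em590; Rose Bengal sodium reference.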

Regarding `CC(=O)CC/C=C(\C)CCC=C(C)C`, the Potency entry in [1], in assay [2], in [3], in assay [4], in assay [5] and in assay [6] was “inactive” in each case. Moreover, the Potency entry in assay [7], in assay [8] and in [10] was “inactive” each time. Besides, in assay [9], the result was inactive.

Consider `O=C(Nc1ccc(Cl)cc1)Nc1ccc(Cl)c(Cl)c1`, for which the Potency in assay [1] was 7.5 µM (active) and 5.42 µM (active) and 15.4 µM (active); in [4] it was 9.44 µM (active); in assay [5] it was 1.93 µM (active); in assay [6], 150 nM (active) and 68.2 nM (active) and 86.3 nM (active). Besides, the Potency result in assay [2], in assay [3], in [7], in assay [8] and in assay [10] was “inactive” throughout. Moreover, the molecule was called inactive in [9].

In the case of `Cc1cccc(N(C)C(=S)Oc2ccc3ccccc3c2)c1`, the Potency result in [1], in assay [2], in assay [4], in assay [7], in assay [8] and in [10] was “inactive” in each case. The Potency entry in assay [3] is “inactive and 17.2 µM (active)”; in assay [5], 17.2 µM (active); in assay [6], “inactive and 21.7 µM (active)”. Further, the molecule was called inactive in assay [9].

In the case of `C#C[C@]1(O)CC[C@H]2[C@@H]3CCc4cc(OC)ccc4[C@H]3CC[C@@]21C`, the Potency entry in assay [1], in assay [2], in assay [3], in assay [4], in assay [5] and in assay [7] was “inactive” each time. The Potency result in assay [8] and in [10] was “inactive” in each case. For the same molecule, in [6], the Potency was 19.3 µM (active). In addition, the outcome in [9] was inactive.

Take `Nc1ccccc1N`: the Potency in assay [1] was 62.6 µM (active) and 27.3 µM (active); in assay [2], 2.43 µM (active); in [6], 314 nM (active) and 686 nM (active). The Potency entry in assay [3], in [4], in [5], in [7] and in assay [10] was “inactive” each time.

Turning to `C=C(C)C(=O)OCCOC(=O)C(=C)C`, the Potency entry in assay [1], in assay [2], in assay [3], in assay [4], in assay [5] and in [6] was “inactive” in each case. Moreover, the Potency entry in assay [7], in assay [8] and in assay [10] was “inactive” in each case. In addition, the molecule was called inactive in assay [9].

With `CC(C)=CCCC(C)CCO` (stereo not drawn), the Potency result in assay [1], in assay [2], in [3], in assay [4], in assay [5] and in assay [7] was “inactive” in each case. Further, the Potency entry in assay [8] and in assay [10] was “inactive” throughout.

With `CCCCCCCCCCCO`, the Potency result in assay [1], in assay [2], in [4], in [5], in assay [7] and in [8] was “inactive” throughout. In addition, the Potency result in assay [10] was “inactive”. In addition, the Potency entry was “inactive and 61.1 µM (active)” in [3]; “inactive and 21.7 µM (active)” in [6].

As for `Nc1ncn([C@@H]2O[C@H](CO)[C@@H](O)[C@H]2O)c(=O)n1`, the Potency was 2.11 µM (active) and 4.86 µM (active) in [1]; 668 nM (active) and inactive in [3]; 750 nM (active) and 1.37 µM (active) in assay [4]. Also, the Potency result in assay [2], in assay [5], in assay [6], in [7], in assay [8] and in assay [10] was “inactive” each time.

`CC(C)=CCC/C(C)=C\CO`: the Potency result in assay [1], in assay [2], in [3], in assay [4], in assay [5] and in assay [7] was “inactive” each time. Moreover, the Potency result in assay [8] and in assay [10] was “inactive” each time. In assay [9], the outcome was inactive.

Take `Nc1ccc(Cl)cc1Cl`: the Potency result in [1], in assay [2], in [3], in assay [4], in assay [5] and in [6] was “inactive” each time. In addition, the Potency entry in [7], in [8] and in assay [10] was “inactive” throughout. The molecule was classed as inactive in [9].

On to `C[Si](C)(C)O[Si](C)(C)C`, for which the Potency entry in assay [1], in assay [2], in [3], in assay [4], in [5] and in assay [6] was “inactive” each time. Moreover, the Potency result in assay [7], in assay [8] and in [10] was “inactive” in each case.

On to `OC1CCCCCCCCCCC1`, for which the Potency entry in assay [1], in assay [2], in [3], in assay [4], in [5] and in [7] was “inactive” each time. Also, the Potency entry in assay [8] and in assay [10] was “inactive” in each case. Besides, the Potency in assay [6] is 55 µM (active) and 54.5 µM (active).

With `CC(=O)c1ccccn1`, the Potency result in assay [1], in assay [2], in [3], in assay [4], in assay [5] and in assay [6] was “inactive” throughout. Besides, the Potency entry in assay [7], in [8] and in assay [10] was “inactive” throughout. Further, in [9], the molecule was called inactive.

Regarding `CC(C)(C)NC(=O)[C@H]1CC[C@H]2[C@@H]3CC[C@H]4NC(=O)C=C[C@]4(C)[C@H]3CC[C@]12C`, the Potency entry in assay [1], in assay [2], in [3], in assay [4], in [5] and in [6] was “inactive” each time. Moreover, the Potency result in assay [7], in assay [8] and in assay [10] was “inactive” throughout. For the same molecule, the molecule was classed as inactive in assay [9].

In the case of `Cc1ccc(C)c(O)c1C`, the Potency result in [1], in assay [2], in assay [3], in assay [4], in [5] and in [6] was “inactive” throughout. For the same molecule, the Potency result in assay [7], in assay [8] and in [10] was “inactive” in each case.

As for `O=S(=O)(O)c1ccc(O)cc1`, the Potency entry in assay [1], in assay [2], in assay [3], in assay [4], in assay [5] and in assay [6] was “inactive” each time. Further, the Potency result in assay [7], in assay [8] and in assay [10] was “inactive” throughout. Moreover, in [9], the call was inactive.

On to `CCCCC(CC)COC(=O)c1ccc(N(C)C)cc1` (stereo not drawn), for which the Potency entry in assay [1], in [2], in assay [3], in assay [4], in assay [5] and in [7] was “inactive” each time. The Potency entry in assay [8] and in assay [10] was “inactive” throughout. Also, the Potency in assay [6] was 8.68 µM (active) and 21.7 µM (active). Further, in assay [9], the call was inactive.

Regarding `CCC(C)(O)CCCC(C)C` (stereo not drawn), the Potency entry in assay [1], in [2], in [3], in [4], in assay [5] and in assay [6] was “inactive” each time. The Potency entry in assay [7], in assay [8] and in assay [10] was “inactive” throughout.

With `O=Cc1ccccc1O`, the Potency entry in assay [1], in [2], in assay [3], in assay [4], in [5] and in [6] was “inactive” in each case. Also, the Potency entry in assay [7], in assay [8] and in assay [10] was “inactive” each time. Moreover, the result in [9] was inactive.

`Cc1cccc([N+](=O)[O-])c1C`: the Potency result in assay [1], in assay [2], in assay [3], in assay [4], in [5] and in [6] was “inactive” throughout. Also, the Potency result in [7], in [8] and in [10] was “inactive” throughout.
